# DRD3 agonist: activates the human D3 dopamine receptor; P35462; D3R DiscoveRx beta-arrestin cells, luminescence, 90 min; max activation, %; hit rate 0.58% among 410,000; in the data active means max activation above about 30%; further: 0% is about no effect
# Target sequence (P35462 whole entry, looked up): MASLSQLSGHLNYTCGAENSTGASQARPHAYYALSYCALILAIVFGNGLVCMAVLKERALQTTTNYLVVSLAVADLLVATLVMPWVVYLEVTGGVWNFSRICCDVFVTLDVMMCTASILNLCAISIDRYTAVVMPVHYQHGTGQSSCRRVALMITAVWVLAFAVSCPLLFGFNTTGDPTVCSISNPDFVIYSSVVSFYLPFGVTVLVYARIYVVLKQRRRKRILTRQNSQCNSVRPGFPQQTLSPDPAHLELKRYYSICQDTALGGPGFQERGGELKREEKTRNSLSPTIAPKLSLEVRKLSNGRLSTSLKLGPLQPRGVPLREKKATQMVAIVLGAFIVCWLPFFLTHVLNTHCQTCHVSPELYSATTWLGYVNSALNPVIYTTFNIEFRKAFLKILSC
#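 Cells at 1500/well, incubated overnight, then treated with pinned compounds (dopamine as control) for 90 min at 37 degrees C. DiscoveRx reagent added for 30 - 60 minutes at room temperature; luminescence read.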
# D3 antag: D3 dopamine receptor (human) antagonism | hit rate 2.5% among 360,000 | D3R cells, DiscoveRx beta-arrestin luminescence, antagonist mode; hits give low values | AID 652054 | P35462 | max response, negative = inhibition, %; in the data active means max response below about -50%; inconclusive means no clear call, values can overlap the other calls; further: on the % scale 0 is the no-effect control and ±100 the full control effect
#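 Cells expressing the human receptor were seeded at 1500 cells/well, incubated overnight at 37 degrees C in 5% CO2, then exposed to library compounds with dopamine controls for 90 minutes at 37 degrees C before luminescent detection.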
# SW480 rereplic: DNA re-replication induction in SW480 cells; hit rate 1.8% among 340,000; SW480 DNA re-replication, Hoechst DNA content imaging, 48 h; Potency, µM (series often up to 46.1 µM), for the others: at the top dose re-replication activation, most hits filed as activators; AID 624297; further: potency means the concentration at half of the fitted maximal effect; % of control where 0% means no effect; nearly all actives have a fitted effect of over 55% in size
#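 Compounds, transferred as 23 nL by pin tool, were incubated with cells for 48 hr; DNA content per nucleus was then quantified by Hoechst staining and fluorescence plate imaging.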
# KB-3-1 tox: kills parental KB-3-1 adenocarcinoma cells | KB-3-1 viability, CellTiter-Glo ATP luminescence, 72 h | Potency, µM (series often up to 46.1 µM), actives largely listed as cytotoxic | hit rate 1.4% among 400,000; further: potency means the concentration at half of the fitted maximal effect; on the % scale 0 is the no-effect control and ±100 the full control effect; nearly all actives have a fitted effect of over 60% in size
#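 Cytotoxicity measured as CellTiter-Glo luminescence after 72 h at 37 C. Compound titrations were pinned onto drug-naive KB-3-1 parental adenocarcinoma cells grown in DMEM with 10% FBS, and normalized data fitted to concentration-response curves.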
# KB-V1 cytotox: kills drug-selected multidrug resistant KB-V1 cells; KB-V1 MDR cells viability, CellTiter-Glo, 72 h; Potency, µM (titrated, usually from 46.1 µM), hits mostly cytotoxic; hit rate 3.4% among 400,000; further: potency means the concentration at half of the fitted maximal effect; on the % scale 0 is the no-effect control and ±100 the full control effect; nearly all actives have a fitted effect of over 60% in size
#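 Cytotoxicity via CellTiter-Glo luminescence after 72 h compound exposure at 37 degrees C. Cells: drug-selected KB-V1 line, DMEM phenol-red free plus 10% FBS. Compounds tested at multiple concentrations; normalized data fitted to concentration-effect curves.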
# MCF10A rerep: inducers of DNA re-replication in MCF 10A breast cells | MCF 10A DNA re-replication, Hoechst nuclear intensity, 48 h | Potency, µM (doses to about 46.1 µM), inactives show at the highest dose activity, positive = re-replication, actives largely listed as activators | hit rate 2.9% among 350,000 | AID 624296; further: potency means the concentration at half of the fitted maximal effect; % of control where 0% means no effect; nearly all actives have a fitted effect of over 50% in size
# Active calls of the source: *; i = inactive; ? = inconclusive; . = no result given. Compounds with a hit are over-represented: about 8.9% of the library has one in this group of screens. Unless noted, the call rests on the fitted dose curve; in most records, active means well fitted curve in the direction sought with a large enough effect; inconclusive means small, poorly fitted or top-dose-only effect, or another doubt; inactive means no such curve, though single readings can be large; an effect the other way counts as inactive or inconclusive.
SMILES,DRD3 agonist,D3 antag,SW480 rereplic,KB-3-1 tox,KB-V1 cytotox,MCF10A rerep
CCn1ccc2cc(S(=O)(=O)N3CCCN(C(=O)Nc4cccc(Cl)c4)CC3)ccc21,-2,.,.,?,10µM*,.
O=C(Cn1c(=O)c2cccn2c2ccc(F)cc21)NCCCN1CCN(c2ccccc2F)CC1,2,-92*,2%,i,i,13%
Nc1c(C(=O)NCCN2CCOCC2)c2nc3ccccc3nc2n1-c1ccccc1,10,4,1%,i,?,1%
O=C(Nc1ccc(S(=O)(=O)N2CCCCC2c2cccnc2)cc1)c1ccc(F)cc1 (stereo not drawn),-16,.,.,?,i,.
CC1CN(CCOc2ccccc2-c2ccccc2)CC(C)O1 (stereo not drawn),-10,?,-3%,?,21µM*,21%
c1ccc2c(CCC3CCNCC3)c[nH]c2c1,-19,.,.,.,.,.
Cc1cccc(OCCCCn2nnc3sc4c(c3c2=O)CCC(C)C4)c1 (stereo not drawn),9,.,.,i,i,.
Cc1ccc(NC(=O)C(=O)NCC(c2cccnc2)N2CCN(Cc3ccccc3)CC2)cc1 (stereo not drawn),-11,.,.,i,i,.
CNC(=O)C(N)CSC(C)C1=C(C)c2cc3[n-]c(cc4nc(cc5[n-]c(cc1n2)c(C)c5CCC(=O)O)C(CCC(=O)O)=C4C)c(C)c3C(C)SCC(N)C(=O)NC.[Fe+2] (stereo not drawn),.,.,-9%,.,.,4%
COc1ccc(NC(=O)CN(c2ccc([N+](=O)[O-])cc2)S(=O)(=O)c2ccccc2)cc1,-14,4,?,i,16µM*,?
CC1=C(C(=O)Nc2cccnc2)C(c2ccccc2)n2nc(SCc3ccccc3)nc2N1 (stereo not drawn),7,.,.,i,i,.
Cc1cccc2cc(/C=N/Nc3ccc(C(=O)O)cc3)c(Cl)nc12,1,25,17%,i,i,3.7µM*
CC1CCC(NC(=O)c2ccc(CS(=O)(=O)c3cccc(C(F)(F)F)c3)o2)CC1 (stereo not drawn),6,.,.,i,i,.
Cc1ccc(C(=O)Nc2cccc(C(=O)NCc3ccccc3)c2)cc1,2,-4,2%,8.2µM*,4.6µM*,?
Cc1ccc(S(=O)(=O)Nc2ccccc2/C=N/c2nc3ccccc3n2C(C)C)cc1,16,11,8%,i,i,21µM*
COc1ccc(Cl)cc1NS(=O)(=O)c1cccc(C(=O)NCC(c2ccco2)N(C)C)c1 (stereo not drawn),-13,-82*,-11%,i,?,?
COc1cc(CC(=O)Nc2nc(C)cs2)cc(OC)c1OC,15,15,-4%,i,i,-6%
COc1ccc(OC)c(C2CC(=O)c3c([nH]c(C(=O)OCC4CCCO4)c3C)C2)c1 (stereo not drawn),-3,-5,?,9.2µM*,?,15µM*
COC(=O)N/N=C/c1ccc(-c2cc(Cl)cc(Cl)c2)o1,-16,-24,-1%,?,?,4%
CCc1nc2ccc(C(=O)NC3CCN(Cc4ccccc4)CC3)cn2c1N(C)Cc1cc2ccccc2s1,-10,-68*,.,?,10µM*,.
Cc1noc(Cn2c(=O)c3ccccc3n(CC(=O)Nc3ccccc3C(F)(F)F)c2=O)n1,5,.,.,i,i,.
CN(CCCNC(=O)Cn1ncc2c([nH]c3ccccc32)c1=O)Cc1ccccc1,-6,.,.,i,i,.
COCCCNC(=O)c1c(NC(=O)Cc2coc3cc(C)ccc23)sc2c1CCCC2,5,.,.,i,i,.
O=C(CC1(O)C(=O)N(Cc2ccccc2)c2ccc(Br)cc21)c1ccccc1 (stereo not drawn),-14,.,.,i,i,.
CCOC(=O)c1c(C)oc2nc(C)nc(N3CCN(c4ccccc4)CC3)c12,11,.,.,?,?,.
O=C(O)c1cn(-c2ccccc2)nc1-c1ccc(Cl)cc1,9,-54*,-1%,i,i,-4%
Cc1ccc(C)c(NC(=S)/C(=C(\[O-])c2ccc(Cl)s2)[n+]2ccccc2)c1,-3,-16,-10%,i,i,0.65µM*
Cn1c(=O)oc2cc(S(=O)(=O)NCCC(=O)Nc3ccc(F)cc3F)ccc21,6,.,.,i,i,.
CC(C)=CCC1C(=O)N(c2ccccc2)N(c2ccccc2)C1=O,-20,.,?,.,.,30µM*

# Screening results from PubChem BioAssay.
